# Source: PubChem BioAssay (EPA / NIEHS)
# Active and inactive are the calls of the source. Rule for the calls: active = hit-call score of the fitted dose curve at least 0.9, where 1 is the maximum; inactive = score below 0.9.
# How the values were obtained:
# [1] = biological target: Bile acid receptor (Homo sapiens) (UniProt Q96RI1); experiment: ATG_IR1_CIS: Attagene CIS-FACTORIAL HepG2 Assay for human Nuclear Receptor Subfamily 1 Group H Member 4 (NR1H4), IR1 submotif (AID 2282946); details: IR1 reporter transcription, actives raise or lower the signal
# Bile acid receptor (Homo sapiens), sequence (Q96RI1 whole entry, looked up, the tested form may be a part): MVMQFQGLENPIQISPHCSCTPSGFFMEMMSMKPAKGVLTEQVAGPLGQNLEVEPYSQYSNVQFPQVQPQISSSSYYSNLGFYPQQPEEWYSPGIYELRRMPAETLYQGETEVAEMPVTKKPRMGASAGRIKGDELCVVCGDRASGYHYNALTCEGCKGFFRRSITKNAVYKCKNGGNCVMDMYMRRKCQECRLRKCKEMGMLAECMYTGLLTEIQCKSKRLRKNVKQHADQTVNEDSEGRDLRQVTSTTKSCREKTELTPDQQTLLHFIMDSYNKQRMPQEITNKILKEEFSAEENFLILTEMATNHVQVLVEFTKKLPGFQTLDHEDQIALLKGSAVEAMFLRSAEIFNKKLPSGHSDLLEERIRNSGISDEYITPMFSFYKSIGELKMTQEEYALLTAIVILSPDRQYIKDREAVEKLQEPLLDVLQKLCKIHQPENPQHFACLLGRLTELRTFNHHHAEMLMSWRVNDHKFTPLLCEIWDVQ
# Outline: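 Cells (human HepG2) carry transiently transfected cis-promoter reporter transcription units. Compounds are incubated 24 h, total RNA is reverse-transcribed and amplified, and labelled fragments are resolved by capillary electrophoresis. Curves use DMSO as baseline.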
# [2] = ATG_GRE_CIS: Attagene CIS-FACTORIAL HepG2 Assay for human Glucocorticoid Response Elements (GRE) (AID 2282947); details: HepG2 GRE cis-reporter, Attagene multiplex mRNA; actives raise or lower the signal
# Outline: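 Assay uses human hepatoma HepG2 cells transfected with cis-promoter reporter units, exposed 24 h. mRNA from reporters detected by RT-PCR plus capillary electrophoresis; DMSO serves as negative control and baseline.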
# [3] = ATG_ISRE_CIS: Attagene CIS-FACTORIAL HepG2 Assay for human Interferon Regulatory Factor 1 (IRF1) binding to an Interferon-Stimulated Response Element (ISRE) (AID 2282948); details: HepG2 ISRE cis-reporter (Attagene), mRNA transcription readout; actives raise or lower the signal
# Outline: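 Transiently transfected HepG2 cells carrying cis-element reporter units, dosed 24 hours. Reporter mRNA quantified by RT-PCR, fluorescent primer extension, HpaI digestion and capillary electrophoresis. Bidirectional fitting relative to DMSO.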
# [4] = ATG_M_32_CIS: Attagene CIS-FACTORIAL HepG2 Assay for M32 Transcription Factor (Internal Marker) (AID 2282949); details: HepG2 Attagene cis-factorial M32 reporter, mRNA; actives raise or lower the signal;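 note: background control marker of the multiplexed CIS panel rather than a real target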
# Outline: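 Internal background marker read-out: RT-PCR/capillary electrophoresis fluorescence of reporter transcripts from transiently transfected HepG2 cells after 24 h chemical exposure. Activity fitted bidirectionally relative to DMSO negative control.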
# [5] = ATG_M_06_CIS: Attagene CIS-FACTORIAL HepG2 Assay for M06 Transcription Factor (Internal Marker) (AID 2282950); details: HepG2 Attagene CIS-FACTORIAL M06 internal marker reporter; actives raise or lower the signal
# Outline: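 Steps: transfect HepG2 with multiplexed cis-element reporter constructs; dose chemical 24 h; extract RNA with DNase treatment; reverse-transcribe, PCR-amplify, 6-FAM label, HpaI digest; separate fragments by capillary electrophoresis. Activity fitted both directions versus DMSO.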
# [6] = biological target: Hypoxia-inducible factor 1-alpha (Homo sapiens) (UniProt Q16665); experiment: ATG_HIF1a_CIS: Attagene CIS-FACTORIAL HepG2 Assay for human Hypoxia Inducible Factor 1 (HIF1A) (AID 2282951); details: HepG2 Attagene cis-factorial HIF1a reporter transcription; actives raise or lower the signal
# Hypoxia-inducible factor 1-alpha (Homo sapiens), sequence (Q16665 whole entry, looked up): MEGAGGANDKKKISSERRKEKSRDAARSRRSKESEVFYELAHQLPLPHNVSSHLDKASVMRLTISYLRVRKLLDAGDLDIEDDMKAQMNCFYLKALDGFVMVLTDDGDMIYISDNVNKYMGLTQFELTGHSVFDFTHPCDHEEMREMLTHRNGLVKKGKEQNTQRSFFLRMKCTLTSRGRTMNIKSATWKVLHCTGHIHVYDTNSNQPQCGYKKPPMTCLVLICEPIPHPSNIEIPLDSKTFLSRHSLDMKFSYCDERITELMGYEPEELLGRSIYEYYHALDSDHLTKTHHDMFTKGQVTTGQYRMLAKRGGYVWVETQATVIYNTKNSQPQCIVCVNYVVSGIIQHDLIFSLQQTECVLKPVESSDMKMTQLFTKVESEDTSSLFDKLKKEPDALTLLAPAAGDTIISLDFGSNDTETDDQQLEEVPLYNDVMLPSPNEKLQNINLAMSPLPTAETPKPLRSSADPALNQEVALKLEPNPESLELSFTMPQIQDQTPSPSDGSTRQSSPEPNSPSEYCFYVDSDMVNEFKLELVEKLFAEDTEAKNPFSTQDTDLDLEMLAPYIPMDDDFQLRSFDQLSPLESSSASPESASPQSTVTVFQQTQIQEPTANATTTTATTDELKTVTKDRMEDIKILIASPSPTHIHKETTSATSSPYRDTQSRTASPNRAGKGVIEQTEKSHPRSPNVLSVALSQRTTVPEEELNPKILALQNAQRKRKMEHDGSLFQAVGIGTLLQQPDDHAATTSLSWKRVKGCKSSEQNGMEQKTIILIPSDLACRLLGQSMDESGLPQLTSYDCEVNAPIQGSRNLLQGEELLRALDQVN
# Outline: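 After 24 h chemical exposure of reporter-transfected HepG2 cells, reporter cDNA was PCR-amplified, labelled by 6-FAM primer extension (2 min 95 C, 20 s 68 C, 10 min 72 C), HpaI-cut (2 h, 37 C) and analysed by CE.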
# [7] = biological target: Hepatocyte nuclear factor 6 (Homo sapiens) (UniProt Q9UBC0); experiment: ATG_HNF6_CIS: Attagene CIS-FACTORIAL HepG2 Assay for human Hepatocyte Nuclear Factor 6 (HNF6) (AID 2282952); details: HepG2 Attagene cis-factorial HNF6 reporter transcription; actives raise or lower the signal
# Hepatocyte nuclear factor 6 (Homo sapiens), sequence (Q9UBC0 whole entry, looked up, the tested form may be a part): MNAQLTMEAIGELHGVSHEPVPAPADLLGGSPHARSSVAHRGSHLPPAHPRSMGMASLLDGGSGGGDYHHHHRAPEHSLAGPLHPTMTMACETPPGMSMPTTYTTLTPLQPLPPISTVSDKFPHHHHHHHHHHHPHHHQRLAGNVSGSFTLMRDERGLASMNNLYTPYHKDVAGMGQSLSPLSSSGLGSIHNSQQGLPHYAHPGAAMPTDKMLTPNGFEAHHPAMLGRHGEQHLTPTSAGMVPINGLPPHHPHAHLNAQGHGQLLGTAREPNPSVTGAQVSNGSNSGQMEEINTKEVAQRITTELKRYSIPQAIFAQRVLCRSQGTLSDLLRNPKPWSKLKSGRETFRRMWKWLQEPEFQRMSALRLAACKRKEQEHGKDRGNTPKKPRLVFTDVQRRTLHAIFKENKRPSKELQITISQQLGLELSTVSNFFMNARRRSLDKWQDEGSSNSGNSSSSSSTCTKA
# Outline: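 Reporter mRNA induction or loss in HepG2 after 24 h exposure; transient cis-MRTU transfection; fragments quantified by capillary electrophoresis; bidirectional analysis, DMSO as negative control.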
# [8] = biological target: Heat shock factor protein 1 (Homo sapiens) (UniProt Q00613); experiment: ATG_HSE_CIS: Attagene CIS-FACTORIAL HepG2 Assay for human Heat Shock Transcription Factor 1 (HSE) (AID 2282953); details: HepG2 HSE cis-reporter, Attagene RNA transcription; actives raise or lower the signal
# Heat shock factor protein 1 (Homo sapiens), sequence (Q00613 whole entry, looked up, the tested form may be a part): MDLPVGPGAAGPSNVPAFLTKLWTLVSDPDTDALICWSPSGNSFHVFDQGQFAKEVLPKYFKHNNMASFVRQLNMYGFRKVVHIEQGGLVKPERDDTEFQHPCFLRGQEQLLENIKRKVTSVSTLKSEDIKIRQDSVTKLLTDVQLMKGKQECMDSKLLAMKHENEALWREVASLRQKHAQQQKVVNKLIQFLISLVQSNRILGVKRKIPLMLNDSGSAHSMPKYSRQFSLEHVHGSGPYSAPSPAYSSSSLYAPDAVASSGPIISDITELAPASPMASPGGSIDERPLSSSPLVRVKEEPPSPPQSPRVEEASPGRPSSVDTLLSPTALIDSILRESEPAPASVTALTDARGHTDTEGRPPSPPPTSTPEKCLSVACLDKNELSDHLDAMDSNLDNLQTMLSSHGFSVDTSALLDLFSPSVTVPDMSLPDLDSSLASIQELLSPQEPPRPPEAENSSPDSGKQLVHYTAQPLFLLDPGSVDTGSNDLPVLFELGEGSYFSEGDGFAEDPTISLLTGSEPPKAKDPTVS
# Outline: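 Cells were transfected with cis-element-driven reporter constructs, dosed for 24 h, then total RNA was reverse-transcribed and reporter cDNA amplified, FAM-labelled and digested with HpaI. Fragments were resolved by capillary electrophoresis; gain or loss was fitted against DMSO.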
# [9] = ATG_MRE_CIS: Attagene CIS-FACTORIAL HepG2 Assay for human Metal Responsive Element (MRE) (AID 2282954); details: HepG2 MRE cis-reporter transcription, Attagene multiplex; actives raise or lower the signal
# Outline: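 After a 24 h chemical exposure, transiently transfected HepG2 cells yield RNA whose reporter sequences are amplified, FAM-labelled and sized by capillary electrophoresis. Curves are fitted bidirectionally relative to DMSO.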
# [10] = biological target: Paired box protein Pax-6 (Homo sapiens) (UniProt P26367); experiment: ATG_Pax6_CIS: Attagene CIS-FACTORIAL HepG2 Assay for human Paired Box 6 (PAX6) (AID 2282956); details: HepG2 CIS-FACTORIAL PAX6 reporter transcription, RNA readout; actives raise or lower the signal
# Paired box protein Pax-6 (Homo sapiens), sequence (P26367 whole entry, looked up): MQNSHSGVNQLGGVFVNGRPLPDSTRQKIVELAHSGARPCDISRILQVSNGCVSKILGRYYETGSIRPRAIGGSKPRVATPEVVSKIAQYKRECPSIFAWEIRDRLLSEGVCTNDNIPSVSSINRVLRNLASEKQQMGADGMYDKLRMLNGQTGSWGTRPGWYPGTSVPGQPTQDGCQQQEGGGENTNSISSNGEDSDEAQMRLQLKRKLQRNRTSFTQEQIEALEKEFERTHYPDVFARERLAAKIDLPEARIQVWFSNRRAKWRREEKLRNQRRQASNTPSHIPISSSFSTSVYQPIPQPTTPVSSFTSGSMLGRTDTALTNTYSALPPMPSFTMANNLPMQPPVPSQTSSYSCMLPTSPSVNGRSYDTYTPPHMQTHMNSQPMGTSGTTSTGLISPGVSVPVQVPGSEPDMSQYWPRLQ
# Outline: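 HepG2 cells transiently transfected with cis-promoter-driven multiplexed reporter units sensing endogenous transcription factor activity; 24 h chemical exposure. Reporter mRNA quantified by RT-PCR, 6-FAM labelling, HpaI digestion and capillary electrophoresis; bidirectional fit versus DMSO baseline.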
# [11] = ATG_PXRE_CIS: Attagene CIS-FACTORIAL HepG2 Assay for human Pregnane X Receptor Element (PXRE) (AID 2282957); details: HepG2 Attagene CIS-FACTORIAL PXRE reporter, mRNA; actives raise or lower the signal
# Outline: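 Transiently transfected HepG2 cells were dosed and incubated for 24 h. RNA was then isolated, DNase-treated, reverse-transcribed and reporter sequences amplified. Labeled, HpaI-digested fragments were quantified by capillary electrophoresis against DMSO.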
# [12] = ATG_RORE_CIS: Attagene CIS-FACTORIAL HepG2 Assay for human RAR-related Orphan Receptor Element (RORE) (AID 2282959); details: HepG2 Attagene cis-factorial RORE reporter, mRNA; actives raise or lower the signal
# Outline: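 A 24-hour exposure of transfected HepG2 hepatoma cells precedes RNA isolation and reporter RT-PCR. Labeled products are digested with HpaI and resolved by capillary electrophoresis, with gain or loss of signal scored relative to DMSO.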
# [13] = ATG_Sox_CIS: Attagene CIS-FACTORIAL HepG2 Assay for human SRY-box transcription factor (SOX) (AID 2282960); details: HepG2 Attagene cis-factorial SOX reporter, mRNA; actives raise or lower the signal
# Outline: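 HepG2, cis reporter units, 24 h exposure. Reporter mRNA: RT-PCR → FAM labelling → HpaI → CE fluorescence. Bidirectional fit vs DMSO.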
# [14] = ATG_SREBP_CIS: Attagene CIS-FACTORIAL HepG2 Assay for human Sterol Regulatory Element Binding (SREBP) (AID 2282962); details: HepG2 Attagene cis-factorial SREBP reporter, mRNA; actives raise or lower the signal
# Outline: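 HepG2 cells transiently transfected with multiplexed cis-promoter reporter units sensing endogenous transcription factors; reporter mRNA measured 24 h after dosing by RT-PCR, 6-FAM labeling, HpaI digestion and capillary electrophoresis. Bidirectional fit versus DMSO.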
# [15] = biological target: Signal transducer and activator of transcription 3 (Homo sapiens) (UniProt P40763); experiment: ATG_STAT3_CIS: Attagene CIS-FACTORIAL HepG2 Assay for human Signal Transducer and Activator of Transcription 3 (STAT3) (AID 2282963); details: HepG2, Attagene cis-factorial STAT3 reporter transcription; actives raise or lower the signal
# Signal transducer and activator of transcription 3 (Homo sapiens), sequence (P40763 whole entry, looked up): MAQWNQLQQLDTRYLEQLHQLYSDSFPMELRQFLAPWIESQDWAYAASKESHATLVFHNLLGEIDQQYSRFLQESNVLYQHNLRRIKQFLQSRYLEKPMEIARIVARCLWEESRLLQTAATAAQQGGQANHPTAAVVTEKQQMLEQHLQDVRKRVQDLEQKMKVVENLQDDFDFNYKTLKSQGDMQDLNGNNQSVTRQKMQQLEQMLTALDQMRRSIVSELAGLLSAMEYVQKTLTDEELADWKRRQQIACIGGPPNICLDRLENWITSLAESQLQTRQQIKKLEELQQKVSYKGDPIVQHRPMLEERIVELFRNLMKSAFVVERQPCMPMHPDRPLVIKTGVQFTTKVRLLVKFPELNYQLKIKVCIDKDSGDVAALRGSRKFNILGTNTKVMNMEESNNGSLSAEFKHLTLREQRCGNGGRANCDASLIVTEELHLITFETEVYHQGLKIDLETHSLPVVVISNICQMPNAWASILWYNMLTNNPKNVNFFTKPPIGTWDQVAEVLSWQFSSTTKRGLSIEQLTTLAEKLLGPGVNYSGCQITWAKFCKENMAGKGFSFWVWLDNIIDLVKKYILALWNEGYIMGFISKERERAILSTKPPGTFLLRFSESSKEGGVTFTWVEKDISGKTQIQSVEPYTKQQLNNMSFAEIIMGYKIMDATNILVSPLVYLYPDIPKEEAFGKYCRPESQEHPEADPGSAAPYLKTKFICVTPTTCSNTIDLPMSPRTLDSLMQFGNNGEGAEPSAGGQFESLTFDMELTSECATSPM
# Outline: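 After a 24 h compound incubation, total RNA from MRTU-transfected HepG2 cells was converted to cDNA and reporter sequences PCR-amplified, labelled and profiled by capillary electrophoresis. Gain and loss of signal were referenced to DMSO.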
# [16] = ATG_TA_CIS: Attagene CIS-FACTORIAL HepG2 Assay for human TA Basal Promoter (AID 2282964); details: HepG2 Attagene CIS-factorial TA basal promoter reporter; actives raise or lower the signal
# Outline: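 Steps: transfect HepG2 with MRTUs; dose 24 h; isolate RNA, DNase-treat, reverse-transcribe; PCR and FAM-label reporter cDNA; digest with HpaI 2h at 37 C; run capillary electrophoresis. Activity fitted both directions against DMSO.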
# [17] = ATG_TCF_b_cat_CIS: Attagene CIS-FACTORIAL HepG2 Assay for human T-Cell-Factor with beta-catenin (TCF/b-cat) (AID 2282965); details: HepG2 TCF/beta-catenin cis-reporter transcription, actives raise or lower the signal
# Outline: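 Endogenous transcription factor activity is captured through cis-promoter reporter constructs transiently introduced into human HepG2 liver cells. Induced reporter mRNA is measured after 24 h and fitted bidirectionally relative to DMSO.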
# [18] = ATG_PBREM_CIS: Attagene CIS-FACTORIAL HepG2 Assay for human Phenobarbital-responsive Enhancer Module (PBREM) (AID 2282955); details: HepG2 PBREM cis-reporter, Attagene multiplexed transcription; actives raise or lower the signal
# Outline: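 Measures endogenous factor action on a phenobarbital-responsive enhancer module. HepG2 transiently carrying cis reporters, 24 h treatment, mRNA read-out by RT-PCR plus capillary electrophoresis.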
# [19] = ATG_PPRE_CIS: Attagene CIS-FACTORIAL HepG2 Assay for human Peroxisome Proliferator-activated Response Element (PPRE) (AID 2282958); details: HepG2 PPRE cis-element reporter, Attagene transcription factor profiling; actives raise or lower the signal
# Outline: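 PPRE activity in HepG2: transient cis-reporter transfection, 24 h compound incubation, reporter mRNA by RT-PCR and CE fluorescence; gain/loss fitted against DMSO.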
# [20] = biological target: Transcription factor Sp1 (Homo sapiens) (UniProt P08047); experiment: ATG_Sp1_CIS: Attagene CIS-FACTORIAL HepG2 Assay for human Specificity Protein 1 (Sp1) (AID 2282961); details: HepG2 Sp1 cis-reporter transcription, actives raise or lower the signal
# Transcription factor Sp1 (Homo sapiens), sequence (P08047 whole entry, looked up, the tested form may be a part): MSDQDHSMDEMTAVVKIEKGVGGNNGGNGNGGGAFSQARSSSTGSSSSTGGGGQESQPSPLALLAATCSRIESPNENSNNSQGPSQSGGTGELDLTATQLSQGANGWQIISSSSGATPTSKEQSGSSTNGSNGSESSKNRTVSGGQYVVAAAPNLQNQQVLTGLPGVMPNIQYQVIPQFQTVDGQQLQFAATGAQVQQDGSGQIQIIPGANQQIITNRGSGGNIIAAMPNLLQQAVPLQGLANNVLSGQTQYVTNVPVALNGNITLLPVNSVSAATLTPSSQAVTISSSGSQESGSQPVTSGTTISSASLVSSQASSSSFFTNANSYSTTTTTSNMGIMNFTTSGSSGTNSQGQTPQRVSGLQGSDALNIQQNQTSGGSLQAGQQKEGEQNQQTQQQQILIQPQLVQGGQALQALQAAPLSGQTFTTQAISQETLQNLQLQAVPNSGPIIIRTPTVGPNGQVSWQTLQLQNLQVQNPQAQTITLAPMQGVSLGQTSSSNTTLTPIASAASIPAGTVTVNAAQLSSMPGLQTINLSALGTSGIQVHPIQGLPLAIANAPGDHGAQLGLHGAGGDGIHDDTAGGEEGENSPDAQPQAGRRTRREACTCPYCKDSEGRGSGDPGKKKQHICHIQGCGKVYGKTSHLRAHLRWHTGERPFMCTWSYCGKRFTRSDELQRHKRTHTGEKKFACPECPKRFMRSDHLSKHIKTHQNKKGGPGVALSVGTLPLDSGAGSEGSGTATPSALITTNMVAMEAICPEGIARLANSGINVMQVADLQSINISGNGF
# Outline: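 Liver-derived HepG2 cells, cis-element reporter library, 24 h treatment; RNA isolated, cDNA amplified with reporter-specific primers, FAM-labeled fragments sized on capillary analyzer. DMSO baseline, bidirectional curve fit.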
smiles,measurement,setting,value
Cc1ccc2oc(CN(Cc3ccccc3)C(=O)Nc3c(F)cc(F)cc3F)c(-c3ccc(Cl)cc3)c2c1,outcome,[1],inactive
same,outcome,[2],inactive
same,outcome,[3],inactive
same,outcome,[4],inactive
same,outcome,[5],inactive
same,outcome,[6],inactive
same,outcome,[7],inactive
same,outcome,[8],inactive
same,outcome,[9],inactive
same,outcome,[10],inactive
same,AC50,[11],0.63 µM (active)
same,outcome,[12],inactive
same,outcome,[13],inactive
same,outcome,[14],inactive
same,outcome,[15],inactive
same,outcome,[16],inactive
same,outcome,[17],inactive
c1ccc2n[nH]nc2c1,outcome,[2],inactive
same,outcome,[3],inactive
same,outcome,[4],inactive
same,outcome,[5],inactive
same,outcome,[6],inactive
same,outcome,[7],inactive
same,outcome,[8],inactive
same,outcome,[9],inactive
same,outcome,[18],inactive
same,outcome,[10],inactive
same,outcome,[11],inactive
same,outcome,[19],inactive
same,outcome,[12],inactive
same,outcome,[13],inactive
same,outcome,[20],inactive
same,outcome,[14],inactive
same,outcome,[15],inactive
same,outcome,[16],inactive
same,outcome,[17],inactive
C[C@]12CC[C@@H]3c4ccc(O)cc4CC[C@H]3[C@@H]1CCC2=O,outcome,[1],inactive
same,outcome,[3],inactive
same,outcome,[4],inactive
same,outcome,[5],inactive
same,outcome,[6],inactive
same,outcome,[7],inactive
same,outcome,[8],inactive
same,outcome,[9],inactive
same,outcome,[10],inactive
same,outcome,[13],inactive
same,outcome,[20],inactive
same,outcome,[14],inactive
same,outcome,[15],inactive
same,outcome,[16],inactive
same,outcome,[17],inactive
OCCO,outcome,[1],inactive
same,outcome,[3],inactive
same,outcome,[4],inactive
same,outcome,[5],inactive
same,AC50,[6],51.2 µM (active)
same,outcome,[7],inactive
same,outcome,[8],inactive
same,outcome,[9],inactive
same,outcome,[18],inactive
same,outcome,[10],inactive
same,outcome,[11],inactive
same,outcome,[19],inactive
same,outcome,[13],inactive
same,outcome,[14],inactive
same,outcome,[15],inactive
same,outcome,[16],inactive
same,outcome,[17],inactive
